In PubChem BioAssay (NCATS):
Results filed as inconclusive are left out. Active and inactive are the calls of the source. The call rests on the fitted dose curve; in most records, active means well fitted cell-killing curve with a large enough effect; inconclusive means small, poorly fitted or top-dose-only effect, or effect the other way; inactive means flat fitted curve, though single readings scatter.

How the values were obtained:
Assay in all cases: Primary qHTS to identify gynecologic anti-cancer compounds using libraries of approved drugs and bioactive compounds (AID 1345084); further: nearly all actives have a fitted effect of over 55% in size
C33A = conditions: Gynecologic cancer cell panel viability, ATPlite luminescence, 48 h; series mostly up to 57.5 µM
How it was run: (§1)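 Five-point cytotoxicity, 48 h drug exposure at 37 C, 5% CO2, on cells seeded 16 h beforehand. ATP content read by ATPlite luminescence.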

CAOV3 = conditions: Gynecologic cancer cell panel viability, ATPlite luminescence, 48 h; series mostly up to 57.5 µM
How it was run: as §1

CASKI = conditions: Gynecologic cancer cell panel viability, ATPlite luminescence, 48 h; series mostly up to 57.5 µM
How it was run: as §1

Es-2 = conditions: Gynecologic cancer cell panel viability, ATPlite luminescence, 48 h; series mostly up to 57.5 µM
How it was run: as §1

HeLa = conditions: Gynecologic cancer cell panel viability, ATPlite luminescence, 48 h; series mostly up to 57.5 µM
How it was run: as §1

Hek293T = conditions: Gynecologic cancer cell panel viability, ATPlite luminescence, 48 h, control line for the selectivity index; series mostly up to 57.5 µM
How it was run: as §1
On the % scale 0 is the no-effect control and ±100 the full control effect.

NC1CCCCN(c2c(F)cc3c(=O)c(C(=O)O)cn(C4CC4)c3c2Cl)C1 (stereo not given)
inactive: Potency (C33A) | Potency (CAOV3) | Potency (CASKI) | Potency (Es-2) | Potency (HeLa) | Potency (Hek293T)

CC(C)=CCC[C@](C)(O[C@@H]1O[C@H](CO[C@@H]2O[C@H](CO)[C@@H](O)[C@H](O)[C@H]2O)[C@@H](O)[C@H](O)[C@H]1O)C1CC[C@]2(C)[C@@H]1[C@H](O)CC1[C@@]3(C)CC[C@H](O[C@@H]4O[C@H](CO)[C@@H](O)[C@H](O)[C@H]4O[C@@H]4O[C@H](CO)[C@@H](O)[C@H](O)[C@H]4O)C(C)(C)[C@@H]3CC[C@]12C (stereo not given in full)
inactive: activity change, negative = cytotoxicity (C33A) 0.112% [at 11.6 µM] | activity change, negative = cytotoxicity (CAOV3) 10.1% [at 11.6 µM] | activity change, negative = cytotoxicity (CASKI) 27.8% [at 11.6 µM] | activity change, negative = cytotoxicity (Es-2) -0.241% [at 11.6 µM] | activity change, negative = cytotoxicity (HeLa) -0.531% [at 11.6 µM] | activity change, negative = cytotoxicity (Hek293T) -3.2% [at 11.6 µM]

CC[C@H]1OC(=O)[C@H](C)[C@@H](O[C@H]2C[C@@](C)(OC)[C@@H](O)[C@H](C)O2)[C@H](C)[C@@H](O[C@@H]2O[C@H](C)C[C@H](N(C)C)[C@H]2O)[C@](C)(O)C[C@@H](C)C(=O)[C@H](C)[C@H]2OC(=O)O[C@@]21C
inactive: Potency (C33A) | Potency (CAOV3) | Potency (CASKI) | Potency (Es-2) | Potency (HeLa) | Potency (Hek293T)

Clc1cc2c(NC3CCCC3)nnc(-c3ccncc3)c2cc1Cl
inactive: Potency (C33A) | Potency (CAOV3) | Potency (CASKI) | Potency (Es-2) | Potency (HeLa) | Potency (Hek293T)

COc1ccc(CCO[C@@H]2O[C@H](CO[C@@H]3OC[C@H](O)[C@H](O)[C@H]3O)[C@@H](O)[C@H](O)[C@H]2O)cc1
inactive: Potency (C33A) | Potency (CAOV3) | Potency (CASKI) | Potency (Es-2) | Potency (HeLa) | Potency (Hek293T)

CC1=CC(=O)C2(OC3OC(C)C(O)C(OC(=O)/C=C/c4ccccc4)C3O)C=COC(OC3OC(CO)C(O)C(O)C3O)C12 (stereo not given)
inactive: Potency (C33A) | Potency (CAOV3) | Potency (CASKI) | Potency (Es-2) | Potency (HeLa) | Potency (Hek293T)

O=C(CO)[C@@H](O)[C@H](O[C@@H]1O[C@H](CO)[C@H](O)[C@H](O)[C@H]1O)[C@H](O)CO
inactive: Potency (C33A) | Potency (CAOV3) | Potency (CASKI) | Potency (Es-2) | Potency (HeLa) | Potency (Hek293T)

CC1(C)CC[C@]2(C(=O)O[C@@H]3O[C@H](CO)[C@@H](O)[C@H](O)[C@H]3O)CC[C@]3(C)C(=CCC4[C@@]5(C)C[C@@H](O)[C@H](O)C(C)(C)C5CC[C@]43C)C2[C@@H]1O (stereo not given in full)
inactive: Potency (C33A) | Potency (CAOV3) | Potency (CASKI) | Potency (Es-2) | Potency (HeLa) | Potency (Hek293T)

COc1cccc(C(=O)N2CCN(C(=O)COc3cccc(C)c3)CC2)c1OC
inactive: Potency (C33A) | Potency (CAOV3) | Potency (CASKI) | Potency (Es-2) | Potency (HeLa) | Potency (Hek293T)

CC1(C)CCC2(C(=O)OC3OC(CO)C(O)C(O)C3O)CCC3(C)C(=CCC4C5(C)CCC(OC6OC(C(=O)O)C(OC7OC(CO)C(O)C(O)C7O)C(OC7OC(CO)C(O)C(O)C7O)C6O)C(C)(C)C5CCC43C)C2C1 (stereo not given)
inactive: activity change, negative = cytotoxicity (C33A) -2.64% [at 11.6 µM] | activity change, negative = cytotoxicity (CAOV3) 3.96% [at 11.6 µM] | activity change, negative = cytotoxicity (CASKI) 5.46% [at 11.6 µM] | activity change, negative = cytotoxicity (Es-2) -0.153% [at 11.6 µM] | activity change, negative = cytotoxicity (HeLa) 10.1% [at 11.6 µM] | activity change, negative = cytotoxicity (Hek293T) -1.3% [at 11.6 µM]

CCOc1cc(C)c(Cl)cc1S(=O)(=O)n1cnc2ccccc21
inactive: Potency (C33A) | Potency (CAOV3) | Potency (CASKI) | Potency (Es-2) | Potency (HeLa) | Potency (Hek293T)

CC1(C)CCC(C)(C)c2cc(C3(c4ccc(C(=O)O)cc4)OCCO3)ccc21
inactive: Potency (C33A) | Potency (CAOV3) | Potency (CASKI) | Potency (Es-2) | Potency (HeLa) | Potency (Hek293T)

C[C@@H]1N[C@H]2N(C1=O)c1ccccc1[C@@]2(O)C[C@@H]1C(=O)N[C@@H](C)c2nc3ccccc3c(=O)n21
inactive: Potency (C33A) | Potency (CAOV3) | Potency (CASKI) | Potency (Es-2) | Potency (HeLa) | Potency (Hek293T)

O=C1C=CC(O)(/C=C/C(=O)OC[C@H]2O[C@@H](Oc3ccc(O)cc3)[C@H](O)[C@@H](O)[C@@H]2O)C=C1
inactive: Potency (C33A) | Potency (CAOV3) | Potency (CASKI) | Potency (Es-2) | Potency (HeLa) | Potency (Hek293T)

CC1(C)CCCC2(C)C(C(=O)O)=CCC12 (stereo not given)
inactive: Potency (C33A) | Potency (CAOV3) | Potency (CASKI) | Potency (Es-2) | Potency (HeLa) | Potency (Hek293T)

O=C(O)c1cn(C2CC2)c2cc(N3C[C@@H]4C[C@H]3CN4)c(F)cc2c1=O
inactive: Potency (C33A) | Potency (CAOV3) | Potency (CASKI) | Potency (Es-2) | Potency (HeLa) | Potency (Hek293T)

C=CC(C)(CC/C=C(\C)C(=O)OC)OC1OC(COC(=O)CC(C)(O)CC(=O)O)C(OC2OC(CO)C(O)C(O)C2O)C(O)C1O (stereo not given)
inactive: Potency (C33A) | Potency (CAOV3) | Potency (CASKI) | Potency (Es-2) | Potency (HeLa) | Potency (Hek293T)

Cc1noc(-c2ccc(-c3ccc(CC(=O)O)cc3)cc2)c1NC(=O)O[C@H](C)c1ccccc1
inactive: Potency (C33A) | Potency (CAOV3) | Potency (CASKI) | Potency (Es-2) | Potency (HeLa) | Potency (Hek293T)

CC(C)(C(=O)NCC(F)(F)C(F)(F)F)C(=O)NC1C(=O)Nc2ccccc2-c2ccccc21 (stereo not given)
inactive: Potency (C33A) | Potency (CAOV3) | Potency (CASKI) | Potency (Es-2) | Potency (HeLa) | Potency (Hek293T)

C/C1=C\CCC2=C[C@@H](OC2=O)c2c(C)coc2C1
inactive: Potency (C33A) | Potency (CAOV3) | Potency (CASKI) | Potency (Es-2) | Potency (HeLa) | Potency (Hek293T)
